Only some compounds are listed: those with a hit (about 1.1% of all), similar ones and a draw of the others.
OPRM1-OPRD1 ag: agonists of OPRM1-OPRD1 heterodimerization, primary screen, cell-based, luminescence | Mu-type opioid receptor (Homo sapiens) + Delta-type opioid receptor (Homo sapiens), … | cells | activation, % at 9.3 µM | hit rate 0.3% among 340,000 | AID 504326, 2011; in the data active = activation above about 18%;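 note: 0% = vehicle-treated cells and 100% = reference agonist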
HTR5A ag ctr: HTR5A agonists in luminescence cell assay, primary screen, counter-screen for OPRM1-OPRD1 heterodimer agonist project, full-deck HTS. 5-hydroxytryptamine receptor 5A (Homo sapiens), P47898. cell-based. activation, % at 9.3 µM. hit rate 0.61% among 340,000; in the data active = activation mostly above about 9.5%, no sharp cut-off; inactive = mostly below about 7.6%;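 note: 0% = cells with vehicle only and 100% = reference agonist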
HTR5A inv ctr: HTR5A inverse agonists in luminescence cell assay, primary screen, counter-screen for OPRM1-OPRD1 heterodimer inverse agonist project, full-deck HTS; inhibition, % at 9.3 µM; hit rate 0.083% among 340,000; AID 504634, 2011; 5-hydroxytryptamine receptor 5A (Homo sapiens), P47898; HTR5A cell line, inverse agonism; in the data active = inhibition mostly above about 23%, no sharp cut-off; inactive = mostly below about 18%;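 note: 0% = cells with DMSO and 100% = no-cell wells with DMSO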
MOR-DOR inv ag: inverse agonists of MOR-DOR heterodimerization, primary screen, cell-based, luminescence | hit rate 0.21% among 340,000 | cell-based MOR-DOR heterodimer luminescence, inverse agonism | inhibition, % at 9.3 µM | AID 504357, 2011 | Mu-type opioid receptor (Homo sapiens) + Delta-type opioid receptor (Homo sapiens), …; in the data active = inhibition above about 22%, passing the limit was not always enough;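 note: 0% = cells with DMSO and 100% = wells without cells with DMSO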
Starred values were filed as active, the others as inactive.

SMILES	OPRM1-OPRD1 ag	HTR5A ag ctr	HTR5A inv ctr	MOR-DOR inv ag
NS(=O)(=O)c1ccc(NC2=CC(=O)C(=O)c3ccccc32)cc1	8	9.6*	-36	-39
Cc1csc(NC(=O)c2c(O)c3c(n(CC(C)C)c2=O)CCCC3)n1	-3	11*	-15	18
CCN1CCN(c2ccc(NC(=O)c3ccc4c(c3)[nH]c(=O)n4Cc3ccc(F)cc3)cc2)CC1	1	12*	10	-4
CN(C)CCCN(C(=O)COc1ccccc1)c1nc2ccc(F)cc2s1	1	-2	6	-7
Cc1nc2c(nc1C)C(=O)c1ccccc1C2=O	-2	1	-2	9
CCOC(=O)c1c(-c2ccccc2)oc2cc(CN(C)C)c(O)c(CN(C)C)c12	-1	12*	-38	5
COc1ccc2nc(NCCCNC(=O)c3cc(OC)c(OC)c(OC)c3)c(C#N)cc2c1	0	14*	-4	0
O=C(Nc1ccccc1Cl)NC1(C(=O)NCCCN2CCOCC2)CCCCC1	-1	-1	-46	8
COc1ccc(/C=N/NC(=O)c2sccc2C)c2ccccc12	11	13*	-16	-57
O=C(Nc1ccccc1)C(Cl)C(=O)c1ccccc1 (configuration not stated)	-19	-13	51*	96*
Cc1ccc(C(NC(=O)Nc2ccccn2)C(Cl)(Cl)Cl)cc1F (configuration not stated)	6	12*	-16	-51
COC(=O)[C@H](NCc1ccc(OC)c(B(O)O)c1)C(C)C	-4	11*	-39	21
Nc1ccc(-c2c3ccc(=O)cc-3oc3cc(O)ccc23)c(C(=O)O)c1	-6	-5	17	32*
N#Cc1ccc(Nc2nc(-c3ccc(O)cc3O)cs2)cc1C(F)(F)F	4	13*	-27	-23
COc1ccc(-c2nn(Cc3ccccc3)cc2C(=O)N2CCN(c3ncccn3)CC2)cc1OC	-1	12*	-30	5
CCOc1ccc(NC(=O)C2CCC(CNc3c(N4CCCCC4)c(=O)c3=O)CC2)cc1 (configuration not stated)	-2	1	-3	12
COc1cccc(NC(=O)COc2cc(O)c3c(c2)OC(C)(C)CC3=O)c1	-1	3	21	4
Nc1ccc2c(c1)C(O)c1cccc(C(=O)O)c1-2 (configuration not stated)	-3	0	0	14
CCCC(C)NNC(=O)c1cc2ccccc2[nH]1 (configuration not stated)	1	-3	-3	-7
Nc1cc(S(=O)(=O)C(F)(F)F)ccc1C(=O)O	0	12*	-44	0
COc1cccc(N(C(=O)c2snc(C(N)=O)c2N)C(C(=O)NCC2CCCO2)c2cccs2)c1 (configuration not stated)	0	-3	8	-3
CCCOC(=O)c1cccc(Nc2nc(-c3cccnc3)nc3ccccc23)c1	5	14*	-79	-22
CCOC(=O)c1sc(NC(=O)c2cc(-c3ccccc3C)nc3ccccc23)c(C#N)c1C	-1	2	-4	4
O=C(CN1C(=O)C(=O)c2ccccc21)OCN1C(=O)c2ccccc2C1=O	-6	-2	5	30
O=C(NNC(=O)c1ccc2ccccc2c1)c1ccc(Cl)c(Cl)c1	-4	0	2	17
SMILES	OPRM1-OPRD1 ag	HTR5A ag ctr	HTR5A inv ctr	MOR-DOR inv ag
O=C1C=C(O)C(n2cncn2)C(c2ccc(F)cc2)C1 (configuration not stated)	1	-5	14	-4
CCOC(=O)c1coc(CNC(=O)c2c(C)oc3c2CCCC3)c1	0	15	-36	0
Cc1occc1-c1nnc(SCC(=O)Nc2ccccc2N2CCCCC2)n1C	2	9.8*	-16	-12
CCN(CC)S(=O)(=O)c1cccc(-c2n[nH]c(=S)n2C)c1	1	4	-9	-7
O=C(CNC(=O)c1ccccc1Br)N/N=C/c1cc(Br)ccc1O	-1	3	-7	6
Oc1ccccc1/C=N/NC(=S)NCCc1ccccc1	5	10*	-38	-23
O=C(Nc1ccc2c(c1)C(=O)OC2)c1ccc(F)cc1F	-3	-2	-8	14
Clc1ccccc1/C=N/NC1=Nc2cccc3cccc1c23	11	12*	-15	-77
Cc1[nH]n2c(=O)c3c(nc2c1-c1ccc(Cl)cc1)CCC3	-1	20*	-56	7
Cc1ccc(CNC(=O)C2CCN(S(=O)(=O)c3ccc4c(c3)CC(C)N4C(=O)C3CCC3)CC2)o1 (configuration not stated)	-2	11*	-6	11
O=S(=O)(Nc1cccc(-c2cn3c(n2)SCC3)c1)c1ccc(F)cc1F	-2	2	-6	10
CC(C)CN1C(=O)C(=O)N(CC(=O)NC(C)CCc2ccccc2)C1=O (configuration not stated)	-2	1	-3	13
CC(=O)Nc1ccc(N(C(=O)c2ccccn2)C(C(=O)NC2CCCCC2)c2ccc(F)cc2)cc1 (configuration not stated)	-1	-1	-15	5
COc1ccc(Oc2ncc(CN3CCN(c4ccccc4)CC3)s2)cc1	8	10*	-38	-47
COC(=O)c1ccc(NC(=S)N2CCN(C)CC2)cc1	-2	13*	-36	7
O=C(COc1ccc2c(c1)OCO2)NCc1cccs1	-3	3	-10	15
COc1cccc(-n2c(=S)sc3c(=O)n(-c4ccccc4OC)c(=S)[nH]c32)c1	0	8.9*	-25	-2
Cc1cc(C(=O)CC#N)c(C)n1-c1ccc(OC(F)F)cc1	-3	-2	-21	17
CCOC(=O)c1csc(NC(=O)c2ccc(S(=O)(=O)N(CC)CC)cc2)n1	1	12*	-26	-6
Cc1cccc(-c2cc(C(=O)Nc3cccnc3)c3ccccc3n2)c1	5	0	-12	-37
Cc1ccc(S(=O)(=O)N(C)c2ccc(C(=O)N(C)Cc3nc4ccccc4c(=O)[nH]3)cc2)cc1	-1	-3	8	7
COc1cc(NC(C(=O)Nc2cccc(C(C)=O)c2)c2ccccc2)cc(OC)c1OC (configuration not stated)	2	13*	-23	-9
